The structures appear in SMILES notation. The panel holds about 83,000 compounds, 20% with a hit somewhere; the sample as a whole holds those more often.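 Cell lines were cultured in 96-well plates, exposed to a single compound concentration, and assessed for percent growth 48 hours later.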 Values without a mark were called inactive. Active and inactive are the calls of the source. How the source made its calls: active means growth percent below 10; inactive means the rest.

In this assay the test system is UO-31 renal. In words: NCI-60 one-dose screen, 48 h (100 = growth as untreated, 0 = no growth, -100 = all killed). To be noted: 10 µM unless noted.
Regarding `CC(=O)OC[C@]12CC[C@@H]([C@@H](C)c3nnc(-c4ccncc4)o3)[C@@H]1[C@H]1CC[C@@H]3[C@@]4(C)CC[C@H](OC(C)=O)C(C)(C)[C@@H]4CC[C@@]3(C)[C@]1(C)CC2`, the growth is 69%.
With `CN(Cc1ccccc1)c1nc(Cl)c(C2CC(c3ccccc3)=NN2c2ccccc2)s1` (configuration not stated), the growth is 81.5%.
For `CSc1nc(C)c([N+](=O)[O-])c(N)n1`, the growth is 98%.
For the compound `CN1CCN(Cc2ccc(NC(=O)c3cncc(C#Cc4cnc(N)c5ccc(F)cc45)c3)cc2C(F)(F)F)CC1`, the growth was -3.87% (active).
With `CN1CCN(C(=O)[C@@]2(C)CC[C@]3(C)CC[C@]4(C)C(=CC[C@@H]5[C@@]6(C)CCC(=O)NC(C)(C)[C@@H]6CC[C@]54C)[C@@H]3C2)CC1` the figure was 48.3%; with `COc1ccc(/C=C2\CN(C(=O)C(Cl)Cl)C/C(=C\c3ccc(OC)cc3)C2=O)cc1`, -97.8% (active).
For `O=C(NNc1cnccn1)c1nc2cc(F)ccc2n2cccc12`, the growth was 16.3%.
With `COc1cc(/C=C2\CN(S(=O)(=O)c3ccccc3)C/C(=C\c3cc(CN4CCCCC4)c(O)c(OC)c3)C2=O)cc(CN2CCCCC2)c1O`, the growth is -96.6% (active).
For the compound `COc1ccc(/C=C/C(c2cc(OC)c(OC)c(OC)c2)n2ccnc2)cc1O` (configuration not stated), the growth was 59.9%.
With `C/C=C(/C)n1cnc2c(Nc3ccccn3)nc(Cl)nc21` the figure was 80.8%.
Consider `Oc1ccc(/C=C/c2ccc(O)cc2)cc1`, for which the growth is 21.5%.
Consider `C#CCOc1cccc(-c2ncnc3cc(NC(=O)C=C)ccc23)c1`, for which the growth was 15%.

Source of the values: PubChem BioAssay (NCI).
